{"source": "PubChem BioAssay (NCATS)", "key": {"[1]": {"experiment": "qHTS Screen of the MIPE 4.0 Collection Against Ewings Sarcoma (EW8) (AID 1259255); note: nearly all actives have a fitted effect of over 35% in size; note: potency is the fitted concentration of half-maximal effect", "procedure,_shortened": "(§1)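 Measured: ATP luminescence (CellTiter-Glo) 10 min after reagent addition, following 48 h drug treatment. Relative luciferase units converted to percent activity, with no-cell wells as full and DMSO wells as zero inhibition.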"}, "[2]": {"experiment": "qHTS Screen of the MIPE 4.0 Collection Against Ewings Sarcoma (TC32) (AID 1259256)", "procedure,_shortened": "as §1"}, "[3]": {"experiment": "Identifying Small Molecule Inhibitors of Pancreatic Cancer Stem Cells (SN12C, Adherent) (AID 1259358)", "procedure,_shortened": "(§2)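 After a 4 h attachment period, compounds were pinned into wells and cultures held 48 h under standard incubator conditions. Viability was then measured as CellTiter-Glo luminescence following 10 min at room temperature.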"}, "[4]": {"experiment": "Identifying Small Molecule Inhibitors of Pancreatic Cancer Stem Cells (A278, Adherent) (AID 1259361)", "procedure,_shortened": "as §2"}, "[5]": {"experiment": "Identifying Small Molecule Inhibitors of Pancreatic Cancer Stem Cells (Panc1, Adherent) (AID 1259362)", "conditions": "Potency: viability", "procedure,_shortened": "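Cytotoxicity read by CellTiter-Glo luminescence after 48 h compound exposure at 37C; percent activity scaled between DMSO-treated cells and cell-free wells. Spheroid formats used cells pre-formed 14 days in stem cell media on hydrogel.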"}, "[6]": {"experiment": "Identifying Small Molecule Inhibitors of Pancreatic Cancer Stem Cells (A2780, Spheroid) (AID 1259357)", "conditions": "Potency: A2780 spheroid viability", "procedure,_shortened": "(§3)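 Endpoint: ATP-based luminescence, 48 h drug exposure. Bortezomib at 9.2 uM final as full-kill control; DMSO vehicle as negative control; activity normalized between vehicle and cell-free wells.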"}, "[7]": {"experiment": "Identifying Small Molecule Inhibitors of Pancreatic Cancer Stem Cells (SN12C, Spheroid) (AID 1259360)", "conditions": "Potency: SN12C spheroid viability", "procedure,_shortened": "as §3"}}, "note": "Records with an inconclusive call do not appear. Entries that show only a call come without a potency. Activity calls are given as the source filed them. Calls come from the whole dose curve; as a rule, active = well fitted curve in the direction sought with a large enough effect; inconclusive = small, poorly fitted or top-dose-only effect, or another doubt; inactive = no such curve, though single readings can be large; an effect the other way counts as inactive or inconclusive. Throughout, for IC50 (viability decrease): nearly all actives have a fitted effect of over 35% in size. Throughout, for Potency: potency is the fitted concentration of half-maximal effect.", "data": [{"smiles": "C1=C2CCCN[C@H]2[C@@H]2C[C@H]1[C@@H]1CCCCN1C2", "values": [{"measurement": "Potency", "setting": "[1]", "value": "inactive"}, {"measurement": "Potency", "setting": "[2]", "value": "inactive"}]}, {"smiles": "O=C(N[C@H]1CN2CCC1CC2)c1ccc(Cl)cc1", "values": [{"measurement": "Potency", "setting": "[2]", "value": "14.8 µM (active)"}]}, {"smiles": "CCOC(=O)Nc1ccc(NCc2ccc(F)cc2)cc1N", "values": [{"measurement": "Potency", "setting": "[2]", "value": "20.9 µM (active)"}]}, {"smiles": "CCCCCC[C@H]1C(=O)O[C@H](C)[C@H](NC(=O)c2cccc(NC=O)c2O)C(=O)O[C@@H](C)[C@@H]1OC(=O)CC(C)C", "values": [{"measurement": "Potency", "setting": "[1]", "value": "0.105 µM (active)"}, {"measurement": "Potency", "setting": "[2]", "value": "0.0833 µM (active)"}]}, {"smiles": "CCOC(=O)c1cncn1[C@H](C)c1ccccc1", "values": [{"measurement": "Potency", "setting": "[1]", "value": "inactive"}, {"measurement": "Potency", "setting": "[2]", "value": "inactive"}]}, {"smiles": "C[C@H]([C@H](O)CCC(C)(C)O)[C@H]1CC[C@@]2(O)C3=CC(=O)[C@@H]4C[C@@H](O)[C@@H](O)C[C@]4(C)[C@@H]3CC[C@]12C", "values": [{"measurement": "Potency", "setting": "[1]", "value": "inactive"}, {"measurement": "Potency", "setting": "[2]", "value": "inactive"}]}, {"smiles": "Cc1ccccc1-n1c(Cn2cnc3c(N)ncnc32)nc2cccc(C)c2c1=O", "values": [{"measurement": "Potency", "setting": "[1]", "value": "5.26 µM (active)"}, {"measurement": "Potency", "setting": "[2]", "value": "0.833 µM (active)"}, {"measurement": "Potency", "setting": "[3]", "value": "18.7 µM (active)"}, {"measurement": "IC50 (viability decrease)", "setting": "[4]", "value": "18.7 µM (active)"}, {"measurement": "Potency", "setting": "[5]", "value": "inactive"}]}, {"smiles": "O=C(Oc1ccc([N+](=O)[O-])cc1)N1CCC(C(O)(c2ccc3c(c2)OCO3)c2ccc3c(c2)OCO3)CC1", "values": [{"measurement": "Potency", "setting": "[1]", "value": "inactive"}, {"measurement": "Potency", "setting": "[2]", "value": "inactive"}, {"measurement": "Potency", "setting": "[6]", "value": "inactive"}, {"measurement": "Potency", "setting": "[3]", "value": "inactive"}, {"measurement": "Potency", "setting": "[7]", "value": "inactive"}, {"measurement": "Potency", "setting": "[5]", "value": "inactive"}]}, {"smiles": "COC[C@H]1OC(=O)c2coc3c2[C@@]1(C)C1=C(C3=O)[C@@H]2CC[C@H](O)[C@@]2(C)C[C@@H]1OC(C)=O", "values": [{"measurement": "Potency", "setting": "[1]", "value": "6.62 µM (active)"}, {"measurement": "Potency", "setting": "[2]", "value": "2.09 µM (active)"}]}, {"smiles": "CC(C)(O)C(=O)Nc1ccc([N+](=O)[O-])c(C(F)(F)F)c1", "values": [{"measurement": "Potency", "setting": "[2]", "value": "23.5 µM (active)"}]}, {"smiles": "CC(=O)Nc1ccc(OC[C@](C)(O)C(=O)Nc2ccc([N+](=O)[O-])c(C(F)(F)F)c2)cc1", "values": [{"measurement": "Potency", "setting": "[1]", "value": "inactive"}, {"measurement": "Potency", "setting": "[2]", "value": "inactive"}, {"measurement": "Potency", "setting": "[6]", "value": "inactive"}, {"measurement": "Potency", "setting": "[3]", "value": "inactive"}, {"measurement": "Potency", "setting": "[7]", "value": "inactive"}, {"measurement": "IC50 (viability decrease)", "setting": "[4]", "value": "inactive"}, {"measurement": "Potency", "setting": "[5]", "value": "inactive"}]}]}
